Bioassay records (PubChem BioAssay)
gsp agonist: qHTS for Agonist of gsp, the Etiologic Mutation Responsible for Fibrous Dysplasia/McCune-Albright Syndrome: qHTS; gsp mutant cells, cAMP HTRF, 30 min; Potency, µM (highest dose often 76.9 µM), usual class: activators; 0.13% of 340,000 active; AID 624287, 2012; active = well fitted activation curve with a large enough effect; inconclusive = small, poorly fitted or top-dose-only effect, or another doubt; inactive = no such curve, though single readings can be large or run the other way; cell line not stated here;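 also: phosphodiesterase inhibitor Ro 20-1724 added with compounds to block cAMP breakdown; nearly all actives have a fitted effect of over 60% in size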
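Cells stably selected in G418 were plated at 2000/well, grown 16-24 hr, then given compounds in DMSO with the PDE inhibitor […] (300 uM solution added) for 30 min at 37C; cAMP was read by HTRF.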
IL2 activator: qHTS of IL-2 Activators; AID 652025, 2013; 0.065% of 360,000 active; activation, % (series mostly up to about 46 µM); IL-2 activation reporter assay, cell-based qHTS; stimulated with anti-CD3/CD4/CD28 beads; in transgenic mouse T cells; in the data active = activation above about 50%; inconclusive = mostly about 30% to 49%
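Unstimulated transgenic mouse T cells preincubated 60 min with compound, then stimulated with anti-CD3/anti-CD4-coated beads plus anti-CD28 for 18 h at 37 degrees C. IL-2 response read as EGFP and DsRed fluorescence by plate cytometry.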
gsp antagonist: qHTS for Antagonists of gsp, the Etiologic Mutation Responsible for Fibrous Dysplasia/McCune-Albright Syndrome: qHTS; gsp-mutant cells, cAMP HTRF, 30 min; Potency, µM (highest dose often 76.9 µM), usual class: inhibitors; 0.4% of 340,000 active; calls by dose curve; cell line not stated here;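 also: intracellular cAMP measured with PDE inhibitor Ro 20-1724 present during compound exposure; nearly all actives have a fitted effect of over 65% in size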
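Cells in G418 medium, seeded 16-24 h, 37C; buffer exchange to DPBS + 1 mM CaCl2, 0.5 mM MgCl2, 0.05% BSA; cpds in DMSO + […] (300 uM stock), 30 min 37C; HTRF cAMP detection.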
mIDH1 inhibitor: qHTS for Inhibitors of mutant isocitrate dehydrogenase 1 (IDH1): qHTS; Isocitrate dehydrogenase [NADP] cytoplasmic (Homo sapiens), O75874; IDH1-R132H enzyme, NADPH consumption, diaphorase/resazurin fluorescence; Potency, µM (doses to about 76.6 µM), usual class: inhibitors; 0.093% of 390,000 active; also: nearly all actives have a fitted effect of over 65% in size
Target sequence (O75874 whole entry R132H, stated change not applied): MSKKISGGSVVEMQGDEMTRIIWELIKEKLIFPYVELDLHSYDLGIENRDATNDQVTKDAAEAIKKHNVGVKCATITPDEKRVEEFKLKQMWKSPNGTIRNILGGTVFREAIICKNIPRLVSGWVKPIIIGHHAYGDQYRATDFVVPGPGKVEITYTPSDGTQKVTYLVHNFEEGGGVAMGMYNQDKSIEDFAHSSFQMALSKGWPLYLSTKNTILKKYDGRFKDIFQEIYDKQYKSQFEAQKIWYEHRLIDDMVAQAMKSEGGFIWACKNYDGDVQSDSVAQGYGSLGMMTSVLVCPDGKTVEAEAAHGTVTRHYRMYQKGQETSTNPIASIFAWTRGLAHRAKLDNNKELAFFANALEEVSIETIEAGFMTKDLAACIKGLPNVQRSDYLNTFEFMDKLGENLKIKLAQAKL
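IDH1-R132H (0.5 ug/mL dispensed) in pH 7.5 Tris buffer was preincubated 30 min with compound, then given a substrate mix of 0.016 mM NADPH and 2 mM alpha-KG for 80 min at room temperature; remaining NADPH was read by diaphorase/resazurin fluorescence.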
BRCA1 expr act: qHTS Assay to Identify Small Molecule Activators of BRCA1 Expression. MCF7-BRCA1-FFLuc reporter, luminescence, 48 h; response scale: scaled: vehicle 0%, 10 µM genistein 100%. Potency, µM (series often up to 46.1 µM), usual class: activators. 1.1% of 380,000 active. AID 624202, 2012; also: nearly all actives have a fitted effect of over 80% in size
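Luminescence from a BRCA1-driven firefly luciferase in MCF7 cells was read after 48 h compound exposure at 37 C. Data normalized against DMSO and a 10microM genistein activation control, then curve-fitted across the titration.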
Resorufin autofl: qHTS for Inhibitors of mutant isocitrate dehydrogenase 1 (IDH1): Cherrypicks Autofluorescence Interference | shares compounds with mIDH1 inhibitor | Resorufin detection reagent fluorescence interference, cell-free | inhibition of signal, % at 51.2 µM | 750 tested, under 10 active | AID 623980, 2012
WT IDH1 inh: qHTS for Inhibitors of mutant isocitrate dehydrogenase 1 (IDH1): Cherrypicks in WT IDH1. shares compounds with mIDH1 inhibitor. WT IDH1 enzyme, NADPH diaphorase/resazurin fluorescence. Potency, µM (top dose mostly 115 µM), most hits filed as inhibitors. 9% of 750 active; also: nearly all actives have a fitted effect of over 55% in size
Target sequence (O75874 whole entry, looked up): as the sequence (O75874 whole entry R132H, stated change not applied) above, with H132R counted along it
mIDH1 confirm: qHTS for Inhibitors of mutant isocitrate dehydrogenase 1 (IDH1): Confirmation of Cherrypicks | shares compounds with mIDH1 inhibitor | IDH1 R132H enzyme, NADPH diaphorase/resazurin fluorescence | Potency, µM (doses to about 76.6 µM), usual class: inhibitors | 83% of 750 active; also: nearly all actives have a fitted effect of over 50% in size
A number is an active result; - = inactive; ? = inconclusive; . = no result shown; [ ] = dose if it differs, or a comment. Only some compounds are listed: those with a hit (about 1.5% of all), similar ones and a draw of the others. Unless noted, calls follow the shape of the dose curve; as a rule, active = well fitted curve in the direction sought with a large enough effect; inconclusive = small, poorly fitted or top-dose-only effect, or another doubt; inactive = no such curve, though single readings can be large; an effect the other way counts as inactive or inconclusive.

SMILES	gsp agonist	IL2 activator	gsp antagonist	mIDH1 inhibitor	BRCA1 expr act	Resorufin autofl	WT IDH1 inh	mIDH1 confirm
Clc1cccc(Nc2nnc(-c3ccccc3)c3ccccc23)c1	.	.	.	.	-	.	.	.
N#CC(=C1C=C(Br)C(=NO)C=C1Cl)c1ccc(Cl)cc1	-	-	.	?	-	-	?	28µM
COc1c(OC(C)=O)ccc(/C=C/c2ccc3ccccc3n2)c1[N+](=O)[O-]	-	-	25.1µM	?	?	-	-	31.6µM
O=C(NCc1ccccc1)c1cc(C2COCCN2C(=O)c2ccc(Cl)cc2)on1 (configuration not stated)	.	-	.	.	-	.	.	.
O=C1c2[nH]nc(-c3ccccc3O)c2C(c2ccc(F)cc2)N1Cc1ccco1 (configuration not stated)	?	-	?	?	-	-	-	40µM
CCOc1ccccc1N(C(=O)c1snc(C(N)=O)c1N)C(C(=O)NC1CCCC1)c1ccco1 (configuration not stated)	-	-	-	?	-	-	-	40µM
O=C(NC1CCCC1)C(c1ccco1)N(C(=O)c1ccco1)c1ccccc1 (configuration not stated)	-[15.4 µM]	-	-	?	-	-	-	40µM
O=C(Nc1nnc(-c2ccccc2)o1)C1CCCCC1	?	-	-	-	-	.	.	.
CCOC(=O)c1c(NC(=O)CN2CCCCC2)sc2c1CCN(C(=O)OCC)C2	-	-	?	12µM	-	-	-	6.3µM
CC(=O)N1CCc2c(sc3c2c(=O)n(CCc2ccccc2)c(=O)n3Cc2ccccc2C)C1	.	.	.	13µM	-	-	-	11µM
O=C(CCCOc1ccc(Cl)cc1)N1CCCCCC1	?	-	-	-	-	.	.	.
CCc1ccc([C@H]2[C@@H]3C(=O)C[C@@H]4C(=O)NC(=O)[C@@H]4[C@@H]3CN2S(=O)(=O)c2ccc(C)cc2)cc1	.	-	.	.	-	.	.	.
O=C(Nc1ccc(S(=O)(=O)N2CCOCC2)cc1)c1ccc2c(c1)S(=O)(=O)c1ccccc1C2=O	-[15.4 µM]	-	-	?	-	-	-	3.98µM
COc1cc(/C=C2\SC(c3ccccc3)=NC2=O)cc(Cl)c1O	-[15.4 µM]	-	-	58µM	-	-	-	45µM
CC(C)(C)c1ccc(S(=O)(=O)Nc2ccc(Cc3ccncc3)cc2)cc1	-	-	-	?	-	-	-	20µM
COc1ccc(-n2cc(-c3ccccc3)c3c(NC4CCCC4)ncnc32)cc1	.	.	.	32µM	.	-	-	14µM
O=C(O)c1cc(N/N=C/c2ccc3c(c2)OCCO3)ccc1Cl	-	-	-	-	?	.	.	.
CC(C)=CCc1c2c(c3occ(-c4ccc(O)c(O)c4)c(=O)c3c1O)C=CC(C)(C)O2	-	-	?	52µM	-	-	-	45µM
O=C1NC[C@H](Cc2ccccc2)N(C[C@H]2CCCN2C[C@H](Cc2ccccc2)N2C[C@H](Cc3ccc(O)cc3)N(CC3CCCCCC3)C(=O)C2=O)C1=O	.	-	-	?	-	-	-	10µM
NC(c1csc(Nc2cnccn2)n1)c1ccccc1Cl (configuration not stated)	.	-	.	.	-	.	.	.
O=C1c2ccccc2-c2n[nH]c(=O)c3ccc(N4CCCCC4)c1c23	-[15.4 µM]	-	-	?	-	-	?	32µM
CCOc1ccc(-n2nc(CO)c(C(=O)NCc3cccs3)n2)cc1	.	.	.	-	.	.	.	.
CCCOC(=O)CSC1=C(C#N)C(c2ccccc2OC)C(C#N)C(=O)N1 (configuration not stated)	?	-	-	?	-	-	-	45µM
COc1cc(Cl)c(C)cc1NC(=O)c1ccc2c(SCC(=O)O)c3c(nc2c1)CCCC3	-[15.4 µM]	-	.	?	-	-	?	28.2µM
CCN(CC)C(=O)C1=C(C)N(Cc2ccc(C(C)(C)C)cc2)C(=O)C(CC(=O)NC(c2ccccc2)c2ccccc2)C1 (configuration not stated)	-	-	.	-	-	.	.	.
SMILES	gsp agonist	IL2 activator	gsp antagonist	mIDH1 inhibitor	BRCA1 expr act	Resorufin autofl	WT IDH1 inh	mIDH1 confirm
COc1cc(C2c3c(-c4ccccc4)n[nH]c3C(=O)N2c2ccccc2)ccc1O (configuration not stated)	-	-	-	-	-	.	.	.
O=C(Cn1nnc(-c2ccccc2)n1)Nc1ccc2c(c1)OCO2	-	-	-	-	-	.	.	.
CCOCCCN1C(=O)c2[nH]nc(-c3ccccc3O)c2C1c1ccc(CC)cc1 (configuration not stated)	.	.	.	?	.	-	-	?
Cc1cc(C)nc(SCC(=O)Nc2ccc3c(c2)OCO3)n1	?	-	-	-	-	.	.	.
CC(C)c1ccc(S(=O)(=O)N2CCN(CCC(=O)Nc3ccc(N(C)C)cc3)CC2)cc1	-	-	-	46µM	-	-	-	22µM
Cn1cc(S(=O)(=O)c2cccc(Cl)c2)c(=O)c2cc(F)c(N3CCCCC3)cc21	.	.	.	?	.	-	-	13µM
CCOC(=O)c1ccccc1NC(=O)c1ccc2c(SCC(=O)O)c3c(nc2c1)CCCC3	-	-	-	41.4µM	-	-	70.8µM	15.8µM
COc1ccc(Nc2ncnc3ccccc23)c(OC)c1	-	-	-	-	-	.	.	.
COc1ccc(/C=C/C(=O)c2cc(C(=O)/C=C/c3ccc(OC)cc3)c(O)cc2O)cc1	.	.	.	.	-	.	.	.
COc1ccc(-c2sc(Nc3ccc(F)c(F)c3F)nc2CCC(=O)NN)cc1	-[15.4 µM]	-	-	29µM	-	-	-	28µM
C=C(C)Cc1c(C)c(C#N)c2nc3ccccc3n2c1N1CCCCC1	-	-	-	?	-	-	-	14µM
CCc1ccc(C2c3c(-c4ccccc4O)n[nH]c3C(=O)N2Cc2ccncc2)cc1 (configuration not stated)	.	.	.	35µM	.	-	-	28µM
